Data from PubChem BioAssay (NCI).
The panel holds about 83,000 compounds, 20% with a hit somewhere; the sample as a whole holds those more often.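 Single-concentration screen, 48 h exposure, 96-well plates. Endpoint: percent growth. Below 10 = active.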 Activity calls are given as the source filed them.

Assays:
Experiment in all cases: NCI-60 one-dose screen, 48 h (100 = growth as untreated, 0 = no growth, -100 = all killed)
HCT-15 colon = settings: 10 µM unless noted
HT29 colon = settings: 10 µM unless noted
SNB-75 CNS = settings: 10 µM unless noted
U251 CNS = settings: 10 µM unless noted
PC-3 prostate = settings: 10 µM unless noted
SK-MEL-5 melanoma = settings: 10 µM unless noted
UACC-62 melanoma = settings: 10 µM unless noted
LOX IMVI melanoma = settings: 10 µM
SK-MEL-28 melanoma = settings: 10 µM unless noted
SK-MEL-2 melanoma = settings: 10 µM unless noted
EKVX NSCLC = settings: 10 µM unless noted
UO-31 renal = settings: 10 µM unless noted
TK-10 renal = settings: 10 µM unless noted
ACHN renal = settings: 10 µM unless noted
CAKI-1 renal = settings: 10 µM unless noted
A498 renal = settings: 10 µM unless noted
CCRF-CEM leukemia = settings: 10 µM unless noted
MOLT-4 leukemia = settings: 10 µM unless noted
SNB-19 CNS = settings: 10 µM unless noted
SN12C renal = settings: 10 µM unless noted

Measured: growth

COc1ccc(C(SCCNCc2cc(N(C)C)ccn2)(c2ccccc2)c2ccccc2)cc1
active: HCT-15 colon -19.5% | HT29 colon -60.2% | SNB-75 CNS -0.256% | U251 CNS -33.9% | PC-3 prostate 2.15% | SK-MEL-5 melanoma -100% | UACC-62 melanoma -3.86% | LOX IMVI melanoma -98.9% | SK-MEL-28 melanoma -65.3% | SK-MEL-2 melanoma -34.9% | EKVX NSCLC 9.49% | A498 renal 4.54% | CCRF-CEM leukemia 4.47% | MOLT-4 leukemia 9.51%
inactive: UO-31 renal 15.4% | TK-10 renal 24.5% | ACHN renal 20.3% | CAKI-1 renal 11.3%

CC(=O)OC[C@@]1(C)C2CC[C@]3(C)C(CC=C4C5CC(C)(C)CC[C@]5(C(=O)Nc5cccc(C)c5)CC[C@]43C)[C@@]2(C)C[C@@H](OC(C)=O)[C@@H]1OC(C)=O (stereo not given in full)
inactive: HCT-15 colon 30.9% | HT29 colon 25.5% | SNB-75 CNS 67.9% | U251 CNS 40.6% | PC-3 prostate 29.4% | UACC-62 melanoma 45.4% | LOX IMVI melanoma 11.6% | SK-MEL-28 melanoma 62.3% | SK-MEL-2 melanoma 38.7% | EKVX NSCLC 30.7% | UO-31 renal 37.4% | TK-10 renal 52.9% | ACHN renal 38.8% | CAKI-1 renal 42.2% | A498 renal 59.6% | CCRF-CEM leukemia 30.4% | MOLT-4 leukemia 30.7%
active: SK-MEL-5 melanoma 3.77%

CCN(CC)CCOc1ccc(Nc2ncc3cc(-c4ccc(O)c(C#N)c4)c(=O)n(C)c3n2)cc1
inactive: HCT-15 colon 86.2% | SNB-19 CNS 108% | PC-3 prostate 69.5% | SK-MEL-5 melanoma 43.8% | UACC-62 melanoma 92.1% | LOX IMVI melanoma 47% | SK-MEL-28 melanoma 79.8% | SK-MEL-2 melanoma 105% | EKVX NSCLC 139% | SN12C renal 69.5% | UO-31 renal 67.6% | TK-10 renal 96.8% | ACHN renal 40.1% | CAKI-1 renal 45.9% | A498 renal 113%
active: HT29 colon -58.4% | U251 CNS -61.2% | CCRF-CEM leukemia -25.5% | MOLT-4 leukemia 3.63%

CC(/C=C1\SC(=S)N(CCCC(=O)NC(CC(C)C)C(=O)O)C1=O)=C\c1ccccc1 (stereo not given)
inactive: HCT-15 colon 98.6% | HT29 colon 119% | SNB-19 CNS 93.8% | U251 CNS 79.6% | PC-3 prostate 55.9% | SK-MEL-5 melanoma 88.1% | UACC-62 melanoma 76% | LOX IMVI melanoma 53.2% | SK-MEL-28 melanoma 94.8% | SK-MEL-2 melanoma 101% | EKVX NSCLC 101% | SN12C renal 90.2% | UO-31 renal 64.4% | TK-10 renal 131% | ACHN renal 54.1% | CAKI-1 renal 79.5% | A498 renal 145% | CCRF-CEM leukemia 89.7% | MOLT-4 leukemia 54.9%

COc1ccc(-c2nc3cc(C)ccc3n2CC(=O)N=Nc2c(O)[nH]c3ccc(OC)cc23)cc1
inactive: A498 renal 52.3% | CCRF-CEM leukemia 38.5%
active: HCT-15 colon -86.5% | HT29 colon -20% | SNB-19 CNS 4.91% | U251 CNS -80.2% | PC-3 prostate -52.4% | SK-MEL-5 melanoma -95.9% | UACC-62 melanoma -86.5% | LOX IMVI melanoma -98% | SK-MEL-28 melanoma -97.8% | SK-MEL-2 melanoma -14% | EKVX NSCLC -25.5% | SN12C renal -95.1% | UO-31 renal -29.4% | TK-10 renal -3.46% | ACHN renal -73.9% | CAKI-1 renal -51.3% | MOLT-4 leukemia -46.2%

Cn1cc(-c2cc(N)n3nc(-c4c[nH]c5ccccc45)cc3n2)c2cc(Br)cnc21
active: HCT-15 colon -58.5% | HT29 colon -80.7% | SNB-19 CNS -39.6% | U251 CNS -79.7% | PC-3 prostate -43.3% | SK-MEL-5 melanoma -94.2% | UACC-62 melanoma -95% | LOX IMVI melanoma -94.1% | SK-MEL-28 melanoma -96.2% | SK-MEL-2 melanoma -72.6% | EKVX NSCLC -60.4% | SN12C renal -81.5% | UO-31 renal -42.1% | TK-10 renal -58.2% | ACHN renal -74.6% | CAKI-1 renal -36% | A498 renal -28.6% | CCRF-CEM leukemia -36.2% | MOLT-4 leukemia -52%

C=C1CCC2C3(C)COC(c4cccs4)OC3CCC2(C)C1CC(Sc1ccccc1)C1=CCOC1=O (stereo not given)
inactive: HCT-15 colon 44.3% | HT29 colon 69.4% | SNB-19 CNS 95.4% | U251 CNS 69.1% | PC-3 prostate 53.5% | SK-MEL-5 melanoma 89.2% | UACC-62 melanoma 71.7% | SK-MEL-28 melanoma 99.4% | SK-MEL-2 melanoma 98.2% | EKVX NSCLC 116% | SN12C renal 46.4% | UO-31 renal 58.5% | TK-10 renal 118% | ACHN renal 91.1% | CAKI-1 renal 101% | A498 renal 133% | MOLT-4 leukemia 52.9%
active: LOX IMVI melanoma -77.9% | CCRF-CEM leukemia 1.2%

CC(C)c1sc(NC(=O)c2cc(NC(=O)c3cc(NC(=O)c4nccn4C)cn3C)cn2C)nc1C(=O)NCCCN(C)C
inactive: HCT-15 colon 104% | HT29 colon 90.7% | SNB-19 CNS 48.1% | U251 CNS 30.2% | PC-3 prostate 46% | SK-MEL-5 melanoma 73.5% | UACC-62 melanoma 66.3% | LOX IMVI melanoma 29.8% | SK-MEL-28 melanoma 99% | SK-MEL-2 melanoma 80.8% | EKVX NSCLC 105% | SN12C renal 85.7% | UO-31 renal 98.1% | TK-10 renal 97.9% | ACHN renal 108% | CAKI-1 renal 102% | A498 renal 116% | CCRF-CEM leukemia 19.3% | MOLT-4 leukemia 65.8%
